# PubChem BioAssay (Tox21)
# Where “and” joins values, the source holds several entries; their conditions need not be identical. Equal values may be shown once. Results filed as inconclusive are left out. Entries that show only a call come without a potency. More than one record can exist for a structure, and the calls need not agree. Calls of active or inactive are those of the source. Unless noted, the call rests on the fitted dose curve; in most records, active means well fitted curve in the direction sought with a large enough effect in the repeat runs; inconclusive means weak or mixed curves; inactive means no such curve, though single readings can be large; an effect the other way counts as inactive or inconclusive.
# What was measured:
# [1] = target: Retinoic acid receptor RXR-alpha (Homo sapiens) (UniProt P19793); experiment: qHTS assay to identify small molecule agonists of the RXR signaling pathway (AID 1159527; calls by dose curve; further: nearly all actives have a fitted effect of over 35% in size)
# Sequence of Retinoic acid receptor RXR-alpha (Homo sapiens) (P19793 whole entry, looked up): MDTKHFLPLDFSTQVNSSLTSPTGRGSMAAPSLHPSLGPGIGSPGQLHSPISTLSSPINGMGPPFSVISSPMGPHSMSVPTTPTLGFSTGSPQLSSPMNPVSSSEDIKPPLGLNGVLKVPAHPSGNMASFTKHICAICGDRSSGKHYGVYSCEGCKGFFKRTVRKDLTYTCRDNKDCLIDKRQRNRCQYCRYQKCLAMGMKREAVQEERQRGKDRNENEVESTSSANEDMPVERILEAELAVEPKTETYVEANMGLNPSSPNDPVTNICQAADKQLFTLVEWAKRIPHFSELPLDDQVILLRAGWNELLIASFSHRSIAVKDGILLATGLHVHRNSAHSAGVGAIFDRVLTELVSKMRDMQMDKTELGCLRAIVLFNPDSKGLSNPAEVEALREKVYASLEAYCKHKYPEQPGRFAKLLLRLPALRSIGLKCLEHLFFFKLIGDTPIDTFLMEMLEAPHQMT
# In short: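 Compounds in DMSO were added to RXR-alpha-UAS-bla HEK 293T cells kept in 2% charcoal-stripped serum, and incubated 16 hr at 37 C with 5% CO2. Reporter signal came from a 2 hr B/G FRET substrate step.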
# [2] = qHTS assay to identify small molecule antagonists of the retinoic acid receptor (RAR) signaling pathway (AID 1159552; further: nearly all actives have a fitted effect of over 50% in size)
# In short: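 Antagonism of retinol-induced RARE reporter activity was measured in C3RL4 cells. Exposure to compounds and 1 uM final retinol lasted 6 hr at 37 C, with luminescence as endpoint.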
# [3] = qHTS assay to identify small molecule agonists of the retinoic acid receptor (RAR) signaling pathway (AID 1159553)
# In short: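 Activation of retinol signaling was monitored via a RARE luciferase reporter in C3RL4 cells. After 6 hr compound treatment at 37 C, detection reagent was added for 30 min at room temperature before luminescence reading.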
# [4] = qHTS assay to identify small molecule antagonists of the estrogen related receptor (ERR) signaling pathway from Tox21 library - cell viability counter screen (AID 1224834); further: nearly all actives have a fitted effect of over 30% in size
# In short: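 CellTiter-Fluor fluorescence measured; ERR cells; 17.5 h compound incubation at 37 C; 30 min reagent step.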
# [5] = qHTS assay to identify small molecule agonists of the constitutive androstane receptor (CAR) signaling pathway - cell viability counter screen (AID 1224836); further: series mostly up to about 92 µM; nearly all actives have a fitted effect of over 45% in size
# In short: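 Double-stable HepG2 hepatoma cells (hCAR plus CYP2B6-2.2kb) are treated for 23 h at 37 C with test compounds in 15-point concentration series. PK11195 at 0.75 uM final is co-added. Cell viability is quantified by CellTiter-Fluor.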
# [6] = target: Nuclear receptor subfamily 1 group I member 3 (Homo sapiens) (UniProt Q14994); experiment: qHTS assay to identify small molecule antagonists of the constitutive androstane receptor (CAR) signaling pathway (AID 1224838);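 further: HepG2 cells stably expressing hCAR with CYP2B6 luciferase reporter stimulated by CITCO; nearly all actives have a fitted effect of over 40% in size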
# Sequence of Nuclear receptor subfamily 1 group I member 3 (Homo sapiens) (Q14994 whole entry, looked up): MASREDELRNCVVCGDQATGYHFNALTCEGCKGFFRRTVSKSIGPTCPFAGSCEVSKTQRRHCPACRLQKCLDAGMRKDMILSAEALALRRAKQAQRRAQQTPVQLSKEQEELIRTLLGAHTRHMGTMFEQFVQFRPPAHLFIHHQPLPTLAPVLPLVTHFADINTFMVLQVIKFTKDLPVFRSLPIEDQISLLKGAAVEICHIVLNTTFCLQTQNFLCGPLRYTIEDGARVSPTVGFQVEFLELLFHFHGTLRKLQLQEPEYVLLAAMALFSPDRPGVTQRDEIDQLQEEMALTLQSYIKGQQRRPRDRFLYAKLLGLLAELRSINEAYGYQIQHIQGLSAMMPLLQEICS
# In short: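 Reporter luminescence was quantified after 24 h exposure of hCAR/CYP2B6-2.2kb double-stable HepG2 cells to compounds at 15 concentrations in the presence of 50 nM CITCO final.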
# [7] = target: Nuclear receptor subfamily 1 group I member 3 (Homo sapiens) (UniProt Q14994); experiment: qHTS assay to identify small molecule agonists of the constitutive androstane receptor (CAR) signaling pathway (AID 1224839);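 further: HepG2 cells stably carrying human CAR and a CYP2B6 luciferase reporter; series mostly up to about 92 µM; nearly all actives have a fitted effect of over 15% in size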
# In short: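 Readout: firefly luciferase luminescence via ONE-Glo. System: HepG2 double-stable for hCAR and CYP2B6-2.2kb. Conditions: 15-point compound titration, PK11195 at 0.75 uM final, 24 h incubation.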
# [8] = qHTS assay to identify small molecule antagonists of the estrogen related receptor signaling pathway with the pleiotropic PPARgamma coactivator (PGC) from Tox21 10K library - cell viability counter screen (AID 1224840; active means well fitted cell-killing curve with a large enough effect in the repeat runs, not every such curve was filed as active; further: nearly all actives have a fitted effect of over 40% in size)
# In short: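 Here the PGC/ERR cells serve as a cytotoxicity control: they are exposed to compounds for 17.5 hours at 37 C, and live-cell signal is quantified using CellTiter-Fluor fluorescence.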
# [9] = qHTS assay to identify small molecule antagonists of the estrogen related receptor signaling pathway with the pleiotropic PPARgamma coactivator (PGC) from Tox21 10K library (AID 1224841; call rule not given here; further: series mostly up to about 92 µM; actives are mostly falling curves and most rising ones were filed inactive; nearly all actives have a fitted effect of over 50% in size)
# In short: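 Each well held 2,000 PGC/ERR cells, pre-incubated six hours (37 C, 5% CO2). Test substances in DMSO were added by pin tool and left for 18 h at 37 C before luciferase detection by One-Glo.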
# [10] = qHTS assay to identify small molecule agonists of the estrogen related receptor signaling pathway with the pleiotropic PPARgamma coactivator (PGC) from Tox21 10K library (AID 1224842); further: nearly all actives have a fitted effect of over 15% in size
# In short: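 Luminescence from One-Glo (30 min, room temperature) measured after PGC/ERR cells had 18 h at 37 C with pinned compound (23 nL in DMSO). Cells had been seeded at 2,000 per well and pre-incubated 6 h.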
# [11] = qHTS assay to identify small molecule antagonists of the estrogen related receptor (ERR) signaling pathway - cell viability counter screen (AID 1224818);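 further: series mostly up to about 46 µM; viability measured after 17.5 h of compound exposure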
# In short: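 In the same ERR cell assay, compound-treated wells (17.5 h, 37 C) were multiplexed with a fluorogenic viability reagent, CellTiter-Fluor, read after 30 min to flag cytotoxic substances.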
# [12] = qHTS assay to identify small molecule antagonists of the estrogen related receptor (ERR) signaling pathway (AID 1224819;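 further: luminescence from an ERR-driven luciferase reporter measured with One-Glo reagent; series mostly up to about 46 µM; nearly all actives have a fitted effect of over 50% in size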)
# In short: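 qHTS in ERR cells, 2,000/well, 1536 format. Cpd (DMSO) added after 6 h settle, 18 h 37 C. One-Glo luminescence, 30 min RT.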
# [13] = qHTS assay to identify small molecule agonists of the estrogen related receptor (ERR) signaling pathway (AID 1224820)
# In short: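 Cells: ERR line from NTP, 2,000/well. Pre-incubation 6 h, 37 C/5% CO2. Compound (DMSO) pin transfer, 18 h 37 C. One-Glo, 30 min RT, luminescence.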
# [14] = tested on: estrogen-related receptor alpha (ERRalpha) with PGC-1alpha coactivator, human; experiment: qHTS assay to identify small molecule antagonists of the estrogen related receptor signaling pathway with the pleiotropic PPARgamma coactivator (PGC) (AID 1224821; calls by dose curve;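 further: series mostly up to about 46 µM; lower luminescence signal means antagonism of PGC/ERR signalling; nearly all actives have a fitted effect of over 50% in size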)
# In short: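 Luminescent read-out (One-Glo, 30 min at room temperature) following 18 h treatment of PGC/ERR cells at 37 C with compounds delivered in DMSO. Cells had settled 6 h at 37 C/5% CO2 before dosing.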
# [15] = qHTS assay to identify small molecule antagonists of the estrogen related receptor signaling pathway with the pleiotropic PPARgamma coactivator (PGC) cell viability counter screen (AID 1224822; further: series mostly up to about 46 µM)
# In short: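 Compounds in DMSO, with positive and negative controls, were applied to PGC/ERR cells (2,000/well) and left 17.5 h at 37 C before CellTiter-Fluor detection.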
# [16] = qHTS assay to identify small molecule agonists of the estrogen related receptor signaling pathway with the pleiotropic PPARgamma coactivator (PGC) (AID 1224823)
# In short: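 Steps: plate PGC/ERR cells at 2,000 cells/well; incubate 6 h, 37 C/5% CO2; pin-transfer compounds (DMSO); incubate 18 h, 37 C; add One-Glo; 30 min RT; read luminescence.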
# [17] = target: Luciferin 4-monooxygenase (Photinus pyralis) (UniProt P08659); experiment: qHTS assay to identify small molecule inhibitors of firefly luciferase (AID 1224835); further: nearly all actives have a fitted effect of over 25% in size; further: potency means the concentration at half of the fitted maximal effect
# Sequence of Luciferin 4-monooxygenase (Photinus pyralis) (P08659 whole entry, looked up): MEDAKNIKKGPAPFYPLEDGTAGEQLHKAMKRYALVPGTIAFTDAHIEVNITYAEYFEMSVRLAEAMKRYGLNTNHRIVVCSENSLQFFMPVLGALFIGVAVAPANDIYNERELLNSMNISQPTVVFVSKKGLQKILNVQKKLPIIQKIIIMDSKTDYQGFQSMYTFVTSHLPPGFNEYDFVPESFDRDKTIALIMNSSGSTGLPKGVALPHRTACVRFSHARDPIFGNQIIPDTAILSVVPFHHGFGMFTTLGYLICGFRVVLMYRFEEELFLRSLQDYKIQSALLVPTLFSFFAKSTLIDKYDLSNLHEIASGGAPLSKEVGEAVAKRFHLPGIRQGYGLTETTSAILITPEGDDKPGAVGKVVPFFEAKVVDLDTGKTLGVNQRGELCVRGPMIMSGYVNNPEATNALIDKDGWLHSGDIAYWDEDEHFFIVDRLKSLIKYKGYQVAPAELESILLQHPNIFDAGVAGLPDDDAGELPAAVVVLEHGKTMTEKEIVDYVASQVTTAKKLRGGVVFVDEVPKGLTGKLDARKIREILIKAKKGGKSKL
# In short: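 Inhibition of purified Photinus luciferase is measured by luminescence. Substrate levels (D-luciferin, ATP) sit at their KM values. Each compound is tested in a concentration series.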
# [18] = qHTS assay to identify small molecule antagonists of the constitutive androstane receptor (CAR) signaling pathway - cell viability counter screen (AID 1224837); further: series mostly up to about 92 µM; nearly all actives have a fitted effect of over 45% in size
# In short: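 Using CellTiter-Fluor, viability is scored in HepG2 cells stably carrying hCAR and a 2.2kb CYP2B6 reporter after 23 hr compound exposure across 15 concentrations, with CITCO present at 50 nM.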
# [19] = qHTS assay to identify small molecule antagonists of the retinoid acid receptor (RAR) signaling pathway - cell viability counter screen (AID 1159551); further: nearly all actives have a fitted effect of over 35% in size
# In short: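 Seed C3RL4 cells; next day add compound, then retinol to 1 uM final; incubate 6 h at 37 C; add CellTiter-Glo; read luminescence after 30 min at RT.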
SMILES,Potency [1],Potency [2],Potency [3],Potency [4],Potency [5],Potency [6],Potency [7],Potency [8],Potency [9],Potency [10],outcome [11],outcome [12],outcome [13],outcome [14],outcome [15],outcome [16],Potency [17],Potency [18],outcome [19]
C=CC(=O)OCC(CC)CCCC (stereo not given),inactive,inactive,inactive,inactive,inactive,inactive,inactive,inactive,inactive,inactive,,,,,,,,,
CC(C)c1cccc(C(C)C)c1O,inactive,inactive,inactive,inactive,inactive,inactive,,inactive,inactive,inactive,inactive,inactive,inactive,inactive,inactive,inactive,inactive,inactive,
CC(=O)/C=C/c1ccccc1,inactive,,,inactive,inactive,inactive,inactive,inactive,,,,,,,,,inactive,inactive,inactive
Nc1cccc(Cl)c1,inactive,,,inactive,inactive,inactive,inactive,inactive,inactive,inactive,,,,,,,inactive,inactive,inactive
ClCCOCCCl,inactive,inactive,inactive,inactive,inactive,,,inactive,,,,,,,,,inactive,inactive,
CCNc1nc(Cl)nc(NC(C)C)n1,inactive,,,inactive,inactive,,,inactive,inactive,inactive,,,,,,,inactive,,inactive
C=CC#N,inactive,inactive,inactive,inactive,inactive,inactive,inactive,inactive,inactive,inactive,,,,,,,inactive,inactive,
O=[N+]([O-])c1ccc(Cl)cc1,inactive,,,inactive,inactive,,,inactive,,,,,,,,,inactive,,inactive
Cl[C@H]1OCCO[C@@H]1Cl,inactive,inactive,inactive,inactive,inactive,inactive,inactive,inactive,inactive,inactive,,,,,,,inactive,inactive,
O=C(O)C1C(C(=O)O)C2(Cl)C(Cl)=C(Cl)C1(Cl)C2(Cl)Cl (stereo not given),inactive,,,inactive,inactive,inactive,inactive,inactive,,,,,,,,,inactive,,inactive
Cc1ccc(N=C=O)cc1N=C=O,inactive,inactive,inactive,inactive,inactive,inactive,inactive,inactive,inactive,inactive,,,,,,,40.9 µM (active) and 63.1 µM (active) and inactive,inactive,
CN(C)NC(=O)CCC(=O)O,inactive,inactive,inactive,inactive,inactive,inactive,inactive,inactive,inactive,inactive,,,,,,,inactive,,inactive
